Reference: PubChem BioAssay (Tox21)
Where “and” joins values, the source holds several entries; their conditions need not be identical. Identical values can stand only once. Unmarked numbers belong to inactive results. Records with an inconclusive call do not appear. A call without a number means that no potency is given here. Calls of active or inactive are those of the source. Unless noted, calls come from the whole dose curve; as a rule, active = well fitted curve in the direction sought with a large enough effect in the repeat runs; inconclusive = weak or mixed curves; inactive = no such curve, though single readings can be large; an effect the other way counts as inactive or inconclusive.

Assays:
[1] = qHTS assay to identify small molecule agonists of the androgen receptor (AR) signaling pathway in the presence of an antagonist - cell viability counter screen (AID 1259379); note: nearly all actives have a fitted effect of over 25% in size; note: potency is the fitted concentration of half-maximal effect
In short: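 Fluorescence from CellTiter-Fluor, added after 15 hr and read 1 hr later, gave cell viability. Cells were MDA-kb2 exposed to compounds (15 concentrations) in the presence of 3.0uM nilutamide at 37C, 0% CO2.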

[2] = qHTS assay to identify small molecule agonists of the estrogen receptor beta (ER-beta) signaling pathway - cell viability counter screen (AID 1259380); note: nearly all actives have a fitted effect of over 30% in size; note: potency is the fitted concentration of half-maximal effect
In short: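 Same-well viability counter screen. Cells: ER-beta-UAS-bla HEK293T, plated 6 hr before compound, in 2% charcoal-stripped FBS. Compound exposure 16 hr, 37C; viability by CellTiter-Glo luminescence after 30 min at room temperature.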

[3] = qHTS assay to identify small molecule antagonists of the estrogen receptor beta (ER-beta) signaling pathway - cell viability counter screen (AID 1259382); note: nearly all actives have a fitted effect of over 55% in size; note: potency is the fitted concentration of half-maximal effect
In short: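 Following a 6 hr plating period, HEK293T cells carrying a UAS-driven beta-lactamase reporter under ER-beta control received compounds and 1nM E2 (final). After 16 hr at 37C and 2 hr substrate loading, CellTiter-Glo luminescence indicated viability.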

[4] = molecular target: Estrogen receptor (Homo sapiens) (UniProt P03372); test: qHTS assay to identify small molecule agonists of the estrogen receptor alpha (ER-alpha) signaling pathway in the presence of an antagonist (AID 1259383; calls by dose curve; note: nearly all actives have a fitted effect of over 15% in size; note: potency is the fitted concentration of half-maximal effect; for activation: top concentration of the series differs between compounds)
Chain of Estrogen receptor (Homo sapiens) (P03372 whole entry, looked up): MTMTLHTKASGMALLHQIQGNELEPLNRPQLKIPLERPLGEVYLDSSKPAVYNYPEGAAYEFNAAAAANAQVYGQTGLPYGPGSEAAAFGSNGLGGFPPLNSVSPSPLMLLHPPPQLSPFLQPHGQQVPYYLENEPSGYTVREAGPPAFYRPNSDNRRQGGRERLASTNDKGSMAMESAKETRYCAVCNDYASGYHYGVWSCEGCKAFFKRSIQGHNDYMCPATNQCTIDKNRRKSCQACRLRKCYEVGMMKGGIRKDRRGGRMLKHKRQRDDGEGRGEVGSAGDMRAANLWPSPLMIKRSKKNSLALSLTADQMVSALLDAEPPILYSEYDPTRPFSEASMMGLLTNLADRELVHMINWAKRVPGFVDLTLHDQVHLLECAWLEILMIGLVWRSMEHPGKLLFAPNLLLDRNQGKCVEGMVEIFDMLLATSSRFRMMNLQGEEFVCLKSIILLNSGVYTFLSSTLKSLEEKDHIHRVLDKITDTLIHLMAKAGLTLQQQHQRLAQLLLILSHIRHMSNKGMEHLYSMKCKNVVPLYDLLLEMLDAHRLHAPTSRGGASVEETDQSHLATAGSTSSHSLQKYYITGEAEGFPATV
In short: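 Cells are hormone-deprived for 5 days (charcoal-stripped FBS, no phenol red), plated for 24hr, spiked with 10.0nM ICI-182,780, then dosed at 15 concentrations. After 22hr at 37C, ONE-Glo luminescence reports ERE-luciferase activity.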

[5] = qHTS assay to identify small molecule agonists or antagonists of the thyroid stimulating hormone receptor (TSHR) signaling pathway - wild type cell line counter screen (AID 1259384; calls by dose curve)
In short: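 Counter screen in untransfected Hek293: compounds (15-point titration, triplicate) plus phosphodiesterase inhibitor Ro20-1724 added after 18 h plating; 30 min RT. Intracellular cAMP via competitive d2/cryptate immunoassay, 1 h incubation.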

[6] = qHTS assay to identify small molecule agonists of the estrogen receptor alpha (ER-alpha) signaling pathway in the presence of an antagonist - cell viability counter screen (AID 1259386);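 note: cells exposed to compounds for 22 h at 37 °C before the viability read; nearly all actives have a fitted effect of over 30% in size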; note: potency is the fitted concentration of half-maximal effect
In short: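 Cells are starved of estrogens for 5 days in charcoal-stripped serum, seeded for 24hr and co-treated with ICI-182,780 (10.0nM final) and test compounds. After 22hr at 37C, viability is read as CellTiter-Fluor fluorescence.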

[7] = molecular target: Progesterone receptor (Homo sapiens) (UniProt P06401); test: qHTS assay to identify small molecule antagonists of the progesterone receptor (PR) signaling pathway (AID 1346795; active = well fitted inhibition curve with a large enough effect in the signal ratio in the repeat runs, not every such curve was filed as active; the % refers to the signal ratio; note: potency is the fitted concentration of half-maximal effect)
Chain of Progesterone receptor (Homo sapiens) (P06401 whole entry, looked up): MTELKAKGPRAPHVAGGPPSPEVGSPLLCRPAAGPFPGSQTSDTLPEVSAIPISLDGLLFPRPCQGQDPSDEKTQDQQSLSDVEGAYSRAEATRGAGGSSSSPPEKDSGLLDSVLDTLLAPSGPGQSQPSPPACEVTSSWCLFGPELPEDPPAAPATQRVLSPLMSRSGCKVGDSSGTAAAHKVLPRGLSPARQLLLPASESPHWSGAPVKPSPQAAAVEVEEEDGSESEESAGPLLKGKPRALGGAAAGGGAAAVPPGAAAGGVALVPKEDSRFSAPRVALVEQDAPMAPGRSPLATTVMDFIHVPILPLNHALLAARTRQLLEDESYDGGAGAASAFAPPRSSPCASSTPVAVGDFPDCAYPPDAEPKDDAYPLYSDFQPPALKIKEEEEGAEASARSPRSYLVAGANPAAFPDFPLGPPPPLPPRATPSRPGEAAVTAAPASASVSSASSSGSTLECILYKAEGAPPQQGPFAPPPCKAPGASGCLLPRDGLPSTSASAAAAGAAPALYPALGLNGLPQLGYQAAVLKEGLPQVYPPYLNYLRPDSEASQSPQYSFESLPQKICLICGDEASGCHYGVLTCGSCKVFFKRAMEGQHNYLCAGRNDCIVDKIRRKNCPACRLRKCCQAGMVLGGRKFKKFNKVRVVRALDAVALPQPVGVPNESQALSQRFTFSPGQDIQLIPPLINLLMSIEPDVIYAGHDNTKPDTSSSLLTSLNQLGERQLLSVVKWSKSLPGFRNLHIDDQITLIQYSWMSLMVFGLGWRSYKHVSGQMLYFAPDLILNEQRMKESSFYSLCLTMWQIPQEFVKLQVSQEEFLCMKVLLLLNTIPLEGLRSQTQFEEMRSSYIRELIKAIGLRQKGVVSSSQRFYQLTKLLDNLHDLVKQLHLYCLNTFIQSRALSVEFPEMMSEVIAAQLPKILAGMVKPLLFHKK
In short: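 Screening used a GripTite HEK293T line with PR-responsive UAS-beta-lactamase. Cells were challenged with compound in the presence of 1 nM R5020 final for 16 hr at 37C; B/G FRET substrate, 2 hr room temperature, fluorescence.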

[8] = qHTS assay to identify small molecule antagonists of the TGF-beta/Smad signaling pathway - cell viability counter screen (AID 1346824); note: nearly all actives have a fitted effect of over 50% in size; note: potency is the fitted concentration of half-maximal effect
In short: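 Cytotoxicity counter-screen run in the same wells as the beta-lactamase Smad reporter read: CellTiter-Glo luminescence after 30 min at room temperature. HEK 293T SBE-bla cells had 5 hr compound exposure at 37 C with TGF-beta1 (0.25 ng/mL stock).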

[9] = qHTS assay to identify small molecule agonists of the TGF-beta/Smad signaling pathway - cell viability counter screen (AID 1346829); note: nearly all actives have a fitted effect of over 45% in size; note: potency is the fitted concentration of half-maximal effect
In short: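 Luminescence from CellTiter-Glo, read after a 30 min room-temperature incubation, gives cell viability of SBE-bla HEK 293T cells treated 5 hr with compounds at 37 C.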

[10] = qHTS assay to identify small molecule agonists of the TGF-beta/Smad signaling pathway (AID 1346859; active = well fitted activation curve with a large enough effect in the signal ratio in the repeat runs, not every such curve was filed as active; the % refers to the signal ratio; note: series mostly up to about 77 µM)
In short: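 Beta-lactamase reporter activity downstream of Smad binding elements was measured in stably transfected HEK 293T cells; compounds were incubated for 5 hr, substrate for 2 hr at room temperature.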

[11] = molecular target: Thyrotropin-releasing hormone receptor (Homo sapiens) (UniProt P34981); test: qHTS assay to identify small molecule antagonists of the thyrotropin-releasing hormone receptor (TRHR) signaling pathway (AID 1346877; active = well fitted inhibition curve with a large enough effect in the repeat runs, not every such curve was filed as active; note: potency is the fitted concentration of half-maximal effect)
Chain of Thyrotropin-releasing hormone receptor (Homo sapiens) (P34981 whole entry, looked up): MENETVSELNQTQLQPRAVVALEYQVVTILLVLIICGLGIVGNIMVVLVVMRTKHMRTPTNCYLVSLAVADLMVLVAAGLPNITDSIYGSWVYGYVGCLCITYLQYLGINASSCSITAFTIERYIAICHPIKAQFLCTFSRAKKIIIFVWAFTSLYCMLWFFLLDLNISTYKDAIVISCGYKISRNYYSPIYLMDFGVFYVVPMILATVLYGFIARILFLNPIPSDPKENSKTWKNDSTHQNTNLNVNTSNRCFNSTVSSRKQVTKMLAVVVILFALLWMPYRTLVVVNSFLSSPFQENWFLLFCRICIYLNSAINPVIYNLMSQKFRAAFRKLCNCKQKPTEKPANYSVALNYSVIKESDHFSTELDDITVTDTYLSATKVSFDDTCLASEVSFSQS
In short: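 Cells (TRHR-HEK293) are plated and kept 18 h at 37 °C/5% CO2. A calcium-sensitive dye is added for 2 h, compound follows for 5 min at room temperature, and TRH is then given at 1 nM final.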

[12] = molecular target: Thyrotropin-releasing hormone receptor (Homo sapiens) (UniProt P34981); test: qHTS assay to identify small molecule agonists of the thyrotropin-releasing hormone receptor (TRHR) signaling pathway (AID 1346891; calls by dose curve; note: potency is the fitted concentration of half-maximal effect;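 for activation: HEK293 cells expressing TRHR with calcium dye readout; series mostly up to about 58 µM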)
In short: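 Overnight-plated (18 h, 37 °C, 5% CO2) TRHR-Hek293 cells; 2 h calcium dye at 37 °C; compound in DMSO; 3-min kinetic fluorescence read.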

[13] = Human pregnane X receptor (PXR) small molecule agonists, qHTS cell viability counter screen (AID 1346977); note: nearly all actives have a fitted effect of over 50% in size; note: potency is the fitted concentration of half-maximal effect
In short: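 After a 5hr pre-incubation, PXR-Luc HepG2 cells received compounds plus positive control in DMSO and were kept 24hr at 37C. Cell viability was quantified by fluorescence from CellTiter-Fluor added for the final hour.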

[14] = molecular target: Progesterone receptor (Homo sapiens) (UniProt P06401); test: qHTS assay to identify small molecule agonists of the progesterone receptor (PR) signaling pathway (AID 1346784; calls by dose curve; note: nearly all actives have a fitted effect of over 30% in size)
In short: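 Seed PR-UAS-bla HEK 293T cells (2% charcoal-stripped FBS), incubate 6 hr at 37C; add compounds in DMSO, 16 hr at 37C; add LiveBLAzer B/G substrate, 2 hr RT; read fluorescence intensity.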

[15] = qHTS assay to identify small molecule antagonists of the progesterone receptor (PR) signaling pathway - cell viability counter screen (AID 1346798); note: nearly all actives have a fitted effect of over 50% in size; note: potency is the fitted concentration of half-maximal effect
In short: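 Measures cytotoxicity in parallel with the PR antagonist reporter read: HEK293T PR-UAS-bla cells get compound and R5020 for 16 hr, and remaining viable cells are quantified by CellTiter-Glo luminescence.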

[16] = qHTS assay to identify small molecule agonists of the progesterone receptor (PR) signaling pathway - cell viability counter screen (AID 1346799; calls by dose curve; note: nearly all actives have a fitted effect of over 45% in size; note: potency is the fitted concentration of half-maximal effect)
In short: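 Using the same plates as the PR reporter screen, HEK293T PR-UAS-bla cells received compounds for 16 hr at 37C and were then lysed with CellTiter-Glo; luminescence was read 30 min later at room temperature.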

[17] = molecular target: Thyrotropin receptor (Homo sapiens) (UniProt P16473); test: qHTS assay to identify small molecule antagonists of the thyroid stimulating hormone receptor (TSHR) signaling pathway (AID 1259385; calls by dose curve; note: nearly all actives have a fitted effect of over 20% in size; note: potency is the fitted concentration of half-maximal effect)
Chain of Thyrotropin receptor (Homo sapiens) (P16473 whole entry, looked up): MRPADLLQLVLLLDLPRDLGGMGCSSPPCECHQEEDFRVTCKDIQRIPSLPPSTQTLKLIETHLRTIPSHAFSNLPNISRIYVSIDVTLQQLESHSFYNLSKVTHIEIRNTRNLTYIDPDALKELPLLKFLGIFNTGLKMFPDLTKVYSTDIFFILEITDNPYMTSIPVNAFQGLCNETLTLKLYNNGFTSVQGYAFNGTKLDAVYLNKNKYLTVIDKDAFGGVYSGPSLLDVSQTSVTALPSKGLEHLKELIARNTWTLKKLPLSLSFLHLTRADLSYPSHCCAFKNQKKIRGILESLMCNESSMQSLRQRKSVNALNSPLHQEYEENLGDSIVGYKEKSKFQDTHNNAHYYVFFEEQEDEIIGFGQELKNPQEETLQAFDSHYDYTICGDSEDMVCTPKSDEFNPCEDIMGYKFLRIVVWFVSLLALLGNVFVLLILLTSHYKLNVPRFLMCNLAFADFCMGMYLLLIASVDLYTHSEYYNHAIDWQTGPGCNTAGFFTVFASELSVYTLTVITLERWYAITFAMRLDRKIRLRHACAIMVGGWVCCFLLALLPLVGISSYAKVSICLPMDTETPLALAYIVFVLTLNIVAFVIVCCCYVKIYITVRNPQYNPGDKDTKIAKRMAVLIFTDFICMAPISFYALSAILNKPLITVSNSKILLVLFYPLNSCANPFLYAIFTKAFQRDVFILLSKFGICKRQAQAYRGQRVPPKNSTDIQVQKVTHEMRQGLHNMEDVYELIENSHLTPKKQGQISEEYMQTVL
In short: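 Antagonist mode: compound-treated TSHR-expressing HEK293 cells were stimulated with 1.5 ng/mL TSH (final) in presence of Ro20-1724 for 30 min at RT. HTRF cAMP detection after 1 h; each compound tested at 15 concentrations, triplicate.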

[18] = molecular target: Androgen receptor (Homo sapiens) (UniProt P10275); test: qHTS assay to identify small molecule agonists of the androgen receptor (AR) signaling pathway in the presence of an antagonist (AID 1259381; calls by dose curve; note: nearly all actives have a fitted effect of over 15% in size)
Chain of Androgen receptor (Homo sapiens) (P10275 whole entry, looked up): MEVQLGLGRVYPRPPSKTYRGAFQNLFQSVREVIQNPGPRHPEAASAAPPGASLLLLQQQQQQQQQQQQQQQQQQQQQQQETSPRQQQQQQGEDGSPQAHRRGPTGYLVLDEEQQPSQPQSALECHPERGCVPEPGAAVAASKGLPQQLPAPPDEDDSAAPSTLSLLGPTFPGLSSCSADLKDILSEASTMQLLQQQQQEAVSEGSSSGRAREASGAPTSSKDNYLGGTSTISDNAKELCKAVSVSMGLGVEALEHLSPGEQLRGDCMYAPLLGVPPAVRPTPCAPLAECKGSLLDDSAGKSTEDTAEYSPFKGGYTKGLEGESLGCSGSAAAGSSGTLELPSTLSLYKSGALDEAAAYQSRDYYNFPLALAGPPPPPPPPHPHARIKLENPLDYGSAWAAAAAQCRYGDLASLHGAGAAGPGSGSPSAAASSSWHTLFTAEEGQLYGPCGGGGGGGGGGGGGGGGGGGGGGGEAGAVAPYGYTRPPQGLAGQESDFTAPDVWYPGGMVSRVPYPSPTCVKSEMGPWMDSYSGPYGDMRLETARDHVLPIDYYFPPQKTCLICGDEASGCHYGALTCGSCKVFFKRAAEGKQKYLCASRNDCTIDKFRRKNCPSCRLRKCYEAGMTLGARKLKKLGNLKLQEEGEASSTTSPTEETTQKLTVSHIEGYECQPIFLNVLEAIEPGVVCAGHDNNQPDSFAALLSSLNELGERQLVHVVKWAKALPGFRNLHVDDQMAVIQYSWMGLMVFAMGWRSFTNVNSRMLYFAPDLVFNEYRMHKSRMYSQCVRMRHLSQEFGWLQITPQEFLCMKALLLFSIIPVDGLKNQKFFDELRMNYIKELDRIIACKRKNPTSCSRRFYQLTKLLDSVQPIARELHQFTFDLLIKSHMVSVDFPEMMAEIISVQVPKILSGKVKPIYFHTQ
In short: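 Cells are MDA-kb2 (human breast carcinoma, MMTV-luc, AR/GR responsive). Nilutamide is present at 3.0uM final throughout; compounds are added at 15 concentrations and incubated 16hr at 37C before ONE-Glo luminescence detection.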

| SMILES | Potency [1] | Potency [2] | Potency [3] | Potency [4] | outcome [5] | Potency [6] | Potency [7] | Potency [8] | Potency [9] | outcome [10] | Potency [11] | Potency [12] | Potency [13] | Potency [14] | Potency [15] | Potency [16] | Potency [17] | Potency [18] |
| --- | --- | --- | --- | --- | --- | --- | --- | --- | --- | --- | --- | --- | --- | --- | --- | --- | --- | --- |
| S=C=Nc1cccc2ccccc12 | inactive | 60.5 µM (active) | 67.9 µM (active) | inactive | inactive | 60.5 µM (active) | 67.9 µM (active) | inactive | inactive | inactive | inactive | inactive | 53.9 µM (active) | – | – | – | – | – |
| C[C@H]1O[C@@H](O[C@H]2[C@@H](O)C[C@H](O[C@H]3[C@@H](O)C[C@H](O[C@H]4CC[C@@]5(C)[C@H](CC[C@@H]6[C@@H]5CC[C@]5(C)[C@@H](C7=CC(=O)OC7)CC[C@]65O)C4)O[C@@H]3C)O[C@@H]2C)C[C@H](O)[C@@H]1O | inactive | 43.5 nM (active) and 47.3 nM (active) | 30.8 nM (active) and 42.2 nM (active) | inactive | inactive | inactive | – | – | – | – | inactive | inactive | – | inactive | 38.8 nM (active) and 94.4 nM (active) | 77.4 nM (active) and 237 nM (active) | – | – |
| CCCCCCCCCBr | inactive | inactive | inactive | inactive | inactive | inactive | inactive | inactive | inactive | inactive | inactive | inactive | inactive | inactive | inactive | inactive | inactive | – |
| CCCCCCCCCCCCCCCCCCn1cc[n+](C)c1 | 21.6 µM (active) | 30.5 µM (active) | 30.5 µM (active) | inactive | inactive | 60.8 µM (active) | 54.2 µM (active) | 21.7 µM (active) | 48.7 µM (active) | – | inactive | inactive | 8.58 µM (active) | inactive | – | 30.5 µM (active) | inactive | – |
| Oc1ccc(C2(c3ccc(O)cc3)CCCCC2)cc1 | inactive | 57.9 µM (active) | 57.9 µM (active) | 14.5 µM (active) | inactive | – | – | inactive | inactive | inactive | inactive | inactive | 57.9 µM (active) | – | – | – | – | – |
| C[C@@H]1CC[C@@]2(OC1)O[C@H]1[C@@H](O)[C@H]3[C@@H]4CC[C@H]5C[C@@H](O[C@@H]6O[C@H](CO)[C@H](O[C@@H]7O[C@H](CO)[C@@H](O)[C@H](O[C@@H]8OC[C@@H](O)[C@H](O)[C@H]8O)[C@H]7O[C@@H]7O[C@H](CO)[C@@H](O)[C@H](O[C@@H]8O[C@H](CO)[C@@H](O)[C@H](O)[C@H]8O)[C@H]7O)[C@H](O)[C@H]6O)[C@H](O)C[C@]5(C)[C@H]4CC[C@]3(C)[C@H]1[C@@H]2C | 57.8 µM (active) | 9.16 µM (active) | 10.3 µM (active) | inactive | inactive | 72.8 µM (active) | – | 23.2 µM (active) | 20.7 µM (active) | – | 0.804 µM (active) | 0.655 µM (active) | 10.3 µM (active) | – | 16.3 µM (active) | 14.5 µM (active) | 4.59 µM (active) | – |
| CC[C@H](C)[C@H]1O[C@]2(C=C[C@@H]1C)C[C@@H]1C[C@@H](C/C=C(\C)[C@@H](O[C@H]3C[C@H](OC)[C@@H](O[C@H]4C[C@H](OC)[C@@H](O)[C@H](C)O4)[C@H](C)O3)[C@@H](C)/C=C/C=C3\CO[C@@H]4[C@H](O)C(C)=C[C@@H](C(=O)O1)[C@]34O)O2 | 36.1 µM (active) | 18.1 µM (active) | 25.6 µM (active) | inactive | inactive | – | 16.1 µM (active) | – | inactive | – | inactive | inactive | 16.1 µM (active) | – | – | – | – | – |
| CCN(CC)C(=S)[S-].CCN(CC)C(=S)[S-].[Zn+2] | 60.6 µM (active) | 2.71 µM (active) | 2.15 µM (active) | inactive | inactive | 12.1 µM (active) | 1.08 µM (active) | 12.2 µM (active) | 38.6 µM (active) | inactive | – | – | 1.71 µM (active) | – | 1.21 µM (active) | – | 68 µM (active) | – |
| CCCN(CCC)c1c([N+](=O)[O-])cc(S(N)(=O)=O)cc1[N+](=O)[O-] | 51.8 µM (active) | 23.1 µM (active) | 54.9 µM (active) | 65.2 µM (active) | inactive | – | – | – | 58.6 µM (active) | – | – | – | 50.1 µM (active) | – | – | – | – | – |
| C[C@@H](Oc1ccc(Cl)cc1Cl)C(=O)O | inactive | inactive | inactive | inactive | inactive | inactive | – | inactive | inactive | – | inactive | inactive | inactive | inactive | inactive | inactive | inactive | – |
| CNC(C)Cc1ccc2c(c1)OCO2 (centres undefined) | inactive | inactive | inactive | inactive | inactive | inactive | 75.1 µM (active) | inactive | inactive | inactive | inactive | inactive | – | inactive | 66.9 µM (active) | inactive | – | – |
| Oc1ccc(I)cc1 | inactive | inactive | inactive | inactive | inactive | inactive | 61.1 µM (active) | inactive | inactive | inactive | – | – | inactive | inactive | – | inactive | – | – |
| O=C1c2ccccc2C(=O)C1C(=O)C(c1ccccc1)c1ccc(Cl)cc1 (centres undefined) | 27.3 µM (active) | 24.3 µM (active) | – | inactive | inactive | – | 19.3 µM (active) | inactive | – | inactive | – | – | 21.7 µM (active) | – | inactive | – | – | inactive |
| N#CSCSC#N | 70.1 µM (active) and 67.9 µM (active) | 27.9 µM (active) and 27 µM (active) | 55.7 µM (active) and 48.1 µM (active) | – | inactive | – | – | – | inactive | inactive | inactive | inactive | 39.8 µM (active) and 53.9 µM (active) | – | inactive | inactive | 55.7 µM (active) | inactive |
| COc1cc(C=O)cc2c1[C@H](COC(N)=O)[C@]1(OC(C)=O)ON2C[C@H]2[C@@H]1N2C(C)=O | 27.3 µM (active) | inactive | inactive | inactive | inactive | – | – | inactive | inactive | inactive | inactive | inactive | 1.93 µM (active) | – | – | – | – | – |
| CC(C)(c1ccc(O)c(-c2ccccc2)c1)c1ccc(O)c(-c2ccccc2)c1 | 54.5 µM (active) | 27.3 µM (active) | 27.3 µM (active) | inactive | – | 61.1 µM (active) | – | – | 34.7 µM (active) | – | inactive | inactive | 30.6 µM (active) | – | – | 30.6 µM (active) | – | inactive |
